# Source: PubChem BioAssay (EPA / NIEHS)
# Several values for one entry are separate records, joined by “and”; a condition that tells them apart may be missing. Identical values can stand only once. Some compounds were tested as several samples or in several runs, with calls that do not always agree. Activity calls are given as the source filed them. The calls were made as follows: active = hit-call score of the fitted dose curve at least 0.9, where 1 is the maximum; inactive = score below 0.9.
# Key:
# [1] = APR_HepG2_P-H2AX_24hr: Apredica 24-hour HepG2 Assay for H2AX Phosphorylation (AID 2282920); details: high-content imaging, actives raise or lower the signal
# How it was run: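 Human HepG2 liver cells, treated 24 hr with test chemicals (0.39–200 uM, final DMSO 0.5% v/v), are fixed and co-stained for phospho-H2A.x and c-Jun with Hoechst. Imaged intensity is fitted in both directions against DMSO controls.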
# [2] = APR_HepG2_StressKinase_72hr: Apredica 72-hour HepG2 Assay for Stress Kinase (AID 2282921); details: HepG2 stress kinase (phospho-c-Jun) imaging, actives raise or lower the signal
# How it was run: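 Phospho-c-Jun immunofluorescence measured by high-content imaging at 20x, six fields per well; bidirectional curve fitting against DMSO as baseline. Dosing: 0.39–200 uM, 72 h, 0.5% DMSO final.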
# [3] = APR_HepG2_StressKinase_24hr: Apredica 24-hour HepG2 Assay for Stress Kinase (AID 2282922); details: HepG2 stress kinase (phospho-c-Jun) imaging, actives raise or lower the signal
# How it was run: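 Read-out: phospho-c-Jun immunofluorescence (Cy3 secondary) quantified by high-content imaging at 20x, nuclei defined by Hoechst 33342. Human HepG2 liver cells dosed 24 hr, 0.39–200 uM, DMSO 0.5% v/v; gain or loss of signal fitted relative to DMSO.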
# [4] = APR_HepG2_NuclearSize_72hr: Apredica 72-hour HepG2 Assay for Nuclear Size (AID 2282925); details: high-content imaging, actives raise or lower the signal
# How it was run: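 Read-out: nuclear diameter from Hoechst 33342 images (ArrayScan, 20x, six fields/well), via cell-cycle image analysis. HepG2 were dosed 0.39–200 uM for 72 hr in 0.5% DMSO. Bidirectional fit relative to DMSO.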
# [5] = ATG_CRE_CIS: Attagene CIS-FACTORIAL HepG2 Assay for human cAMP Responsive Element (CRE) binding protein 3 (AID 2282926); details: HepG2 CRE cis-reporter, Attagene multiplexed mRNA; actives raise or lower the signal
# How it was run: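 Liver-derived HepG2, transfected with a CRE-containing reporter panel, exposed 24 h; transcript levels sized and quantified by capillary electrophoresis of labelled amplicons; signal changes either way referenced to vehicle.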
# [6] = target: CCAAT/enhancer-binding protein beta (Homo sapiens) (UniProt P17676); assay: ATG_C_EBP_CIS: Attagene CIS-FACTORIAL HepG2 Assay for human CCAAT/Enhancer Binding Protein (C/EBP) beta (AID 2282927); details: HepG2 Attagene cis-factorial transcription factor reporter; actives raise or lower the signal
# Sequence of CCAAT/enhancer-binding protein beta (Homo sapiens) (P17676 whole entry, looked up): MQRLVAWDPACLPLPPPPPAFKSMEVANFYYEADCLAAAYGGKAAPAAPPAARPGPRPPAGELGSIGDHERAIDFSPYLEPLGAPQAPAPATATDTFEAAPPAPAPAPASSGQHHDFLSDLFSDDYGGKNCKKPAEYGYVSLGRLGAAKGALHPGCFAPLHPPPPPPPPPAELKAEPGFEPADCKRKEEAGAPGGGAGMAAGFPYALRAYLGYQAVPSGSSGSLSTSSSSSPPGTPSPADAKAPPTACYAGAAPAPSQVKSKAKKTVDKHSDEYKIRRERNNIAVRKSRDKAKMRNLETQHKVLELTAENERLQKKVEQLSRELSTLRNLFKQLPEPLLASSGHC
# How it was run: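 Transiently transfected HepG2 (MRTU library, endogenous TF-driven promoters); 24 h dosing; total RNA → oligo(dT) RT → PCR → 6-FAM primer extension → HpaI digest → CE; fit bidirectionally vs DMSO.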
# [7] = ATG_CMV_CIS: Attagene CIS-FACTORIAL HepG2 Assay for human CMV (Internal Marker) (AID 2282928); details: HepG2 CMV promoter reporter, transcription factor profiling; actives raise or lower the signal;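 also: endpoint acts as a background internal control marker rather than a target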
# How it was run: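 24 h chemical treatment, HepG2 with transient multi-reporter transfection; RNA → oligo(dT) RT → PCR → 6-FAM extension → HpaI digest → CE fluorescence. Bidirectional fit, DMSO negative control.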
# [8] = target: Aryl hydrocarbon receptor (Homo sapiens) (UniProt P35869); assay: ATG_Ahr_CIS: Attagene CIS-FACTORIAL HepG2 Assay for human Aryl Hydrocarbon Receptor (Ahr) (AID 2282930); details: HepG2 AhR cis-factorial reporter transcription; actives raise or lower the signal
# Sequence of Aryl hydrocarbon receptor (Homo sapiens) (P35869 whole entry, looked up): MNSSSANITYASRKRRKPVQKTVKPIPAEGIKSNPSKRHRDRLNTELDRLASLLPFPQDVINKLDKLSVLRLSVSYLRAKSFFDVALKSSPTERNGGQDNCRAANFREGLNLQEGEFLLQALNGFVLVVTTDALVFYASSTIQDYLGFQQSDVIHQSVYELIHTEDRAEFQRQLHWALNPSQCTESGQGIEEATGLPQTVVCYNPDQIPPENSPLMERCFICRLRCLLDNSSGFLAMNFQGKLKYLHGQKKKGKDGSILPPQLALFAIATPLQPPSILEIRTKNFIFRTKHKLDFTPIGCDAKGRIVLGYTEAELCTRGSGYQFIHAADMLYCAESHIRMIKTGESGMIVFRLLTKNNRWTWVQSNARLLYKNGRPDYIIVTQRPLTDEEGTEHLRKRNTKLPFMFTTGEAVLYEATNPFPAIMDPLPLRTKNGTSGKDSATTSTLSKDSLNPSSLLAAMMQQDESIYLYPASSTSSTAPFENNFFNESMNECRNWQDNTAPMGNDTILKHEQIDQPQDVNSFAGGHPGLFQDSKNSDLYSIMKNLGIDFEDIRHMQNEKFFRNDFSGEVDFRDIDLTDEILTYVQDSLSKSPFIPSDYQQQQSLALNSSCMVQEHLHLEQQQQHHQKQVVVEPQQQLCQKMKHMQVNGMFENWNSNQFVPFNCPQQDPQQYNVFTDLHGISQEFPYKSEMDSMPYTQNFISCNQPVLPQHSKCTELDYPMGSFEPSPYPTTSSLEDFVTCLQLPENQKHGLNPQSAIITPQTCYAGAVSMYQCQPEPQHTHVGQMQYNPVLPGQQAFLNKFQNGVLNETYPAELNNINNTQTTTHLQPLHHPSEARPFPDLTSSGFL
# How it was run: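 Read-out: reporter mRNA quantified by RT-PCR with fluorescent primer extension and capillary electrophoresis. Human HepG2 liver cells carried transfected cis-promoter reporter units and were exposed to chemical for 24 h; gain or loss fitted relative to DMSO.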
# [9] = ATG_AP_1_CIS: Attagene CIS-FACTORIAL HepG2 Assay for human Activator Protein 1 (AP-1) (AID 2282931); details: HepG2 Attagene cis-factorial AP-1 reporter mRNA; actives raise or lower the signal
# How it was run: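 After 24 h incubation with test chemical, RNA from transfected HepG2 cells was reverse-transcribed, amplified, fluorescently labelled and digested before capillary electrophoresis. Reporters were driven by cis-regulatory promoters; activity fitted bidirectionally versus DMSO.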
# [10] = ATG_AP_2_CIS: Attagene CIS-FACTORIAL HepG2 Assay for human Activator Protein 2 (AP-2) (AID 2282932); details: HepG2 AP-2 cis-reporter, Attagene transcription factor profiling; actives raise or lower the signal
# How it was run: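 Read-out: fluorescent reporter mRNA via RT-PCR and capillary electrophoresis, 24 h post-dose in transiently transfected HepG2. Endogenous factors drive cis-promoter reporters; gain or loss of signal fitted bidirectionally against DMSO.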
# [11] = ATG_BRE_CIS: Attagene CIS-FACTORIAL HepG2 Assay for human Bone Morphogenetic Protein (BMP) Response Element (BRE) (AID 2282933); details: HepG2 BMP response element reporter, Attagene transcription factor profiling; actives raise or lower the signal
# How it was run: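 Endogenous transcription factor activity at a BMP response element was monitored in transfected HepG2 cells 24 h after dosing. Fluorescent RT-PCR products were resolved by capillary electrophoresis, and activity was fitted in both directions versus DMSO.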
# [12] = target: Retinoic acid receptor alpha (Homo sapiens) (UniProt P10276); assay: ATG_DR5_RAR_CIS: Attagene CIS-FACTORIAL HepG2 Assay for human Retinoic Acid Receptor Alpha (RARE), DR5 submotif (AID 2282934); details: HepG2 Attagene cis-factorial RARE DR5 reporter, mRNA; actives raise or lower the signal;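 as to AC50: reporter responds to endogenous RAR alpha beta and gamma in HepG2 not RARA alone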
# Sequence of Retinoic acid receptor alpha (Homo sapiens) (P10276 whole entry, looked up): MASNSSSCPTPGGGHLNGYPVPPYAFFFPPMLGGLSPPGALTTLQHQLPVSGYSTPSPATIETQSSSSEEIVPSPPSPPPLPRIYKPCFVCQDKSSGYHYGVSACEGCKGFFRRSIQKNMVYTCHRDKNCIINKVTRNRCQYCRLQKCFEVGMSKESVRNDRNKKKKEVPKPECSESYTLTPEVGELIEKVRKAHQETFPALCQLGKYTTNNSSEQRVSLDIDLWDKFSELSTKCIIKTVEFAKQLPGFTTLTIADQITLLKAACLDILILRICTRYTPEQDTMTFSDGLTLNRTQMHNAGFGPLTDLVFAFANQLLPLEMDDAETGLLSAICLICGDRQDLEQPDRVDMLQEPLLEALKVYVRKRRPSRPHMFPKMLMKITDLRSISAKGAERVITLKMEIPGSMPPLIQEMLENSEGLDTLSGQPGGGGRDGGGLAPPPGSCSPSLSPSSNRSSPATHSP
# How it was run: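 Read-out: DR5-driven reporter transcript measured by RT-PCR, 6-FAM primer extension, HpaI digest and capillary electrophoresis. Human HepG2 liver cells carry transiently transfected cis-element reporter constructs; dosing lasts 24 h. Gain or loss of signal fitted against DMSO baseline.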
# [13] = target: Transcription factor E2F1 (Homo sapiens) (UniProt Q01094); assay: ATG_E2F_CIS: Attagene CIS-FACTORIAL HepG2 Assay for human E2F Transcription Factor 1 (AID 2282935); details: HepG2 Attagene cis-reporter, E2F reporter RNA transcripts; actives raise or lower the signal
# Sequence of Transcription factor E2F1 (Homo sapiens) (Q01094 whole entry, looked up): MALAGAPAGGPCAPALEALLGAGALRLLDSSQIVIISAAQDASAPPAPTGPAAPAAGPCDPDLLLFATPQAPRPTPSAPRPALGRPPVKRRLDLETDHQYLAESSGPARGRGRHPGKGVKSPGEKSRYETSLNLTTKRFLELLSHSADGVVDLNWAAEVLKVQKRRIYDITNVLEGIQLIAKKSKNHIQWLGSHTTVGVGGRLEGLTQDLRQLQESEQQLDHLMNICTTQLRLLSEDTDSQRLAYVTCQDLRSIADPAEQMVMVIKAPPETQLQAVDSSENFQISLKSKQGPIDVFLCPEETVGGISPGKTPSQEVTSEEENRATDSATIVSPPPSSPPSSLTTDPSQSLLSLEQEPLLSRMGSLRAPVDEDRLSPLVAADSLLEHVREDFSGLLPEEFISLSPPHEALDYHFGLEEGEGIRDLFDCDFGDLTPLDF
# How it was run: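 Transient MRTU transfection of HepG2; 24 h compound exposure; RNA → oligo(dT) RT → PCR → FAM label → HpaI cut → CE fluorescence. Gain/loss of signal fit against DMSO.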
# [14] = ATG_M_61_CIS: Attagene CIS-FACTORIAL HepG2 Assay for M61 Transcription Factor (Internal Marker) (AID 2282937); details: HepG2 Attagene CIS-FACTORIAL M61 internal marker reporter; actives raise or lower the signal
# How it was run: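 Using transiently transfected HepG2 liver cells, reporter transcript levels were assessed 24 h post-dosing by RT-PCR and capillary electrophoresis. Changes in either direction were fitted relative to DMSO controls.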
# [15] = ATG_EGR_CIS: Attagene CIS-FACTORIAL HepG2 Assay for human Early Growth Response 1 (EGR1) (AID 2282938); details: HepG2 Attagene CIS-FACTORIAL EGR reporter mRNA; actives raise or lower the signal
# How it was run: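 Fluorescent capillary-electrophoresis signal of reporter cDNA fragments serves as read-out. HepG2 cells bear transiently transfected cis-promoter reporter units and are exposed 24 h; gain- or loss-of-signal is fitted against DMSO.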
# [16] = APR_HepG2_MicrotubuleCSK_72hr: Apredica 72-hour HepG2 Assay for Microtubule CSK Stabilty (AID 2282919); details: HepG2 microtubule cytoskeleton, high-content imaging, actives raise or lower the signal
# How it was run: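 HepG2, 72 hr cmpd exposure, 0.39–200 uM (10 pts, duplicate), 0.5% DMSO. 3.7% formaldehyde fix, 0.5% Triton perm, anti-alpha-tubulin/Cy5 plus Hoechst. HCS fluorescence intensity; bidirectional fit vs DMSO baseline; taxol as positive control.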
# [17] = APR_HepG2_MitoMass_72hr: Apredica 72-hour HepG2 Assay for Mitochondrial Mass (AID 2282924); details: high-content imaging, actives raise or lower the signal;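 also: MitoTracker Red CMXRos stain intensity per cell imaged as mitochondrial mass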
# How it was run: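 Read-out: MitoTracker Red fluorescence intensity from automated imaging (20x, six fields per well) in human HepG2 liver cells. Dosing ran 72 hr, 0.39–200 uM, 0.5% DMSO; bidirectional curve fitting versus DMSO baseline.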
# [18] = ATG_DR4_LXR_CIS: Attagene CIS-FACTORIAL HepG2 Assay for human Liver X Receptor (LXR), DR4 submotif (AID 2282929); details: HepG2 Attagene DR4 cis-reporter, mRNA transcription; actives raise or lower the signal
# How it was run: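 After transient transfection with multiplexed cis-promoter reporter units, HepG2 cells received test chemicals for 24 h. Reporter mRNA induction, detected by fluorescence after RT-PCR and capillary electrophoresis, was scored relative to DMSO.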
# [19] = ATG_E_Box_CIS: Attagene CIS-FACTORIAL HepG2 Assay for human Enhancer Box (E-box) (AID 2282936); details: HepG2 E-box cis-reporter transcription, actives raise or lower the signal
# How it was run: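 Transiently transfected HepG2, endogenous TF-driven reporters, 24 h dosing. Readout: RT-PCR plus capillary electrophoresis of fluorescent reporter fragments. Gain or loss of signal fitted bidirectionally against DMSO baseline.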
# [20] = APR_HepG2_p53Act_72hr: Apredica 72-hour HepG2 Assay for p53 Activation (AID 2282923); details: high-content imaging, actives raise or lower the signal;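 also: average cellular p53 protein immunofluorescence intensity in HepG2 cells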
# How it was run: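 Readout: p53 immunofluorescence quantified by automated high-content imaging at 20x, six fields per well, nuclei located via Hoechst. Dosing ran 72 hr over ten concentrations from 0.39 to 200 uM; bidirectional curve fitting against DMSO baseline.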
structure (smiles),measurement,setting,value
COc1ccccc1N,outcome,[1],inactive
same,outcome,[2],inactive
same,outcome,[3],inactive
same,outcome,[4],inactive
same,outcome,[5],inactive
same,outcome,[6],inactive
same,outcome,[7],inactive
same,AC50,[8],78.3 µM (active)
same,outcome,[8],inactive
same,outcome,[9],inactive
same,outcome,[10],inactive
same,outcome,[11],inactive
same,outcome,[12],inactive
same,outcome,[13],inactive
same,outcome,[14],inactive
same,outcome,[15],inactive
Nc1ccc(N)cc1,AC50,[5],11.7 µM (active)
same,outcome,[5],inactive
same,outcome,[6],inactive
same,AC50,[7],24.3 µM (active)
same,outcome,[7],inactive
same,AC50,[9],70.9 µM (active)
same,outcome,[9],inactive
same,outcome,[10],inactive
same,outcome,[11],inactive
same,AC50,[12],37.5 µM (active)
same,outcome,[12],inactive
same,outcome,[13],inactive
same,outcome,[14],inactive
same,outcome,[15],inactive
Cc1cc(C)cc(C)c1,outcome,[16],inactive
same,outcome,[1],inactive
same,outcome,[2],inactive
same,outcome,[3],inactive
same,outcome,[17],inactive
same,outcome,[4],inactive
same,outcome,[5],inactive
same,outcome,[6],inactive
same,outcome,[7],inactive
same,outcome,[18],inactive
same,outcome,[9],inactive
same,outcome,[10],inactive
same,outcome,[11],inactive
same,outcome,[12],inactive
same,outcome,[13],inactive
same,outcome,[19],inactive
same,outcome,[14],inactive
same,outcome,[15],inactive
Cc1ccccc1OP(=O)(Oc1ccccc1)Oc1ccccc1,outcome,[5],inactive
same,outcome,[6],inactive
same,AC50,[7],76.5 µM (active)
same,AC50,[18],12.3 µM (active)
same,outcome,[8],inactive
same,AC50,[9],47.9 µM (active)
same,outcome,[10],inactive
same,AC50,[11],64.2 µM (active)
same,AC50,[12],32 µM (active)
same,AC50,[13],57.2 µM (active)
same,outcome,[19],inactive
same,outcome,[14],inactive
same,outcome,[15],inactive
CC(C)(C)c1ccccc1O,outcome,[16],inactive
same,outcome,[1],inactive
same,outcome,[2],inactive
same,outcome,[3],inactive
same,outcome,[17],inactive
same,outcome,[4],inactive
same,AC50,[5],174 µM (active)
same,AC50,[6],163 µM (active)
same,outcome,[7],inactive
same,AC50,[18],100 µM (active)
same,outcome,[8],inactive
same,AC50,[9],75.5 µM (active)
same,outcome,[10],inactive
same,outcome,[11],inactive
same,outcome,[13],inactive
same,outcome,[19],inactive
same,outcome,[14],inactive
same,AC50,[15],156 µM (active)
Oc1ccc(Cc2ccc(O)cc2)cc1,outcome,[5],inactive
same,outcome,[6],inactive
same,AC50,[7],77.1 µM (active)
same,outcome,[18],inactive
same,outcome,[8],inactive
same,outcome,[9],inactive
same,outcome,[10],inactive
same,outcome,[11],inactive
same,outcome,[12],inactive
same,outcome,[13],inactive
same,outcome,[19],inactive
same,outcome,[14],inactive
same,outcome,[15],inactive
O=c1oc2ccccc2c(O)c1C(CC(O)c1ccc(-c2ccc(Br)cc2)cc1)c1ccccc1 (stereo not drawn),AC50,[5],39 µM (active)
same,outcome,[5],inactive
same,outcome,[6],inactive
same,AC50,[18],37.6 µM (active) and 30.8 µM (active)
same,outcome,[8],inactive
same,AC50,[9],7.97 µM (active) and 57.9 µM (active)
same,AC50,[10],54.8 µM (active) and 48.2 µM (active)
same,AC50,[13],40.6 µM (active)
same,outcome,[13],inactive
same,AC50,[19],54.6 µM (active)
same,outcome,[19],inactive
same,outcome,[14],inactive
Oc1c(Cl)cc(Cl)cc1Cl,outcome,[1],inactive
same,outcome,[2],inactive
same,outcome,[3],inactive
same,outcome,[20],inactive
same,outcome,[17],inactive
same,outcome,[6],inactive
same,outcome,[7],inactive
same,outcome,[18],inactive
same,AC50,[8],62.3 µM (active)
same,outcome,[10],inactive
same,outcome,[11],inactive
same,outcome,[13],inactive
same,outcome,[19],inactive
same,outcome,[14],inactive
